# In PubChem BioAssay (NCI):
# This is part of a sample that, as a whole, favours compounds with a hit. Of some 79,000 tested, about 15% had one in any assay. A number with no mark means an inactive call. Activity calls are given as the source filed them. Cut-off read from the data, not from the text of the source: active = growth inhibition above about 70%; inactive = the rest.
# Assay: NCI Yeast Anticancer Drug Screen. Data for the sgs1 mgt1 strain (AID 161);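 note: 0% = growth of cultures given vehicle only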
# Conditions: S. cerevisiae sgs1 mgt1 strain, at 5.0 µM (retest, dose inferred, filed as 0.5), hits give high values
# In short: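 Inhibition of yeast growth, normalised to vehicle-treated controls, is reported for a strain bearing genetic alterations in DNA damage repair.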
row,Structure (SMILES),growth inhibition
1,CCC[CH2][Sn]([CH2]CCC)([CH2]CCC)[O]C(=O)C(OC(C)=O)c1ccccc1 (stereo not drawn),99% (active)
2,CC(C)(C)S(=O)(=O)O.[Ag],100% (active)
3,COc1ccc2c(c1)C(OC)C1c3c(cc4c(c3-2)OCO4)CCN1C (stereo not drawn),12%
4,CC1=CC(=O)C=CC1(C)C(Cl)(Cl)Cl (stereo not drawn),0%
5,C=C1C(=O)C2=CC1CCC(=O)C1(C)CCC(OC(C)=O)C(C)(C)C1CC2O (stereo not drawn),12%
6,CCOc1ccc(C(CN2CCOCC2)C(C)=O)cc1OC (stereo not drawn),-4%
7,COc1cc(/C=C2\SC(=S)N(/C=C/c3nc4ccccc4[nH]c3=O)C2=O)cc(OC)c1OC,-3%
8,O=[N+]([O-])c1ccc(C2N(Cc3ccc(Cl)cc3)CCN2Cc2ccc(Cl)cc2)cc1,79% (active)
9,O=[N+]([O-])/C(=C/c1ccccc1)c1ccccc1,99% (active)
10,c1ccc(-c2cc3cc4ccccc4cn3c2)cc1,52%
11,O=[N+]([O-])c1ccc2nc3ccccc3[n+]([O-])c2c1,33%
12,O=C(CBr)C(Br)C(Br)c1ccccc1 (stereo not drawn),100% (active)
13,Nc1cccc2c1-c1ccccc1C2=O,4%
